Experimental data taken from the supplement of paper PMC4840960.
Counter-ions that a name gives are not always drawn. ± gives the standard deviation of the averaged measurements.

What was measured:
[1] = system: E18 rat cortical neuron-glia co-culture; assay: fiber score / MBP score (myelination specific beyond OL differentiation) (ratio); higher = more myelination-specific MBP alignment; conditions: treatment time: 8 days (DIV5-DIV13)
Procedure, shortened: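 Primary E18 rat cortical co-cultures (papain-dissociated, 20,000 cells/well on poly-d-lysine/laminin 96-well plates) received library compounds at 1 or 5 µM in myelination medium from DIV5 to DIV13. Cells were fixed in 4 % paraformaldehyde and immunostained for MBP and Olig2 with DAPI, and four 10X fields per well in duplicate wells were analysed. The read-out is fiber score (continuous MBP fiber length per Olig2+ nucleus) divided by MBP score (thresholded MBP area × intensity per Olig2+ nucleus).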

[2] = system: E18 rat cortical neuron-glia co-culture; assay: myelination (MBP fiber length per Olig2+ nucleus), % of 1 µM DAPT response (DMSO = 0) (% of DAPT); higher = more myelination, active = 50 or more; conditions: treatment time: 8 days (DIV5-DIV13)
Procedure, shortened: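 Primary E18 rat cortical co-cultures (papain-dissociated, 20,000 cells/well on poly-d-lysine/laminin 96-well plates) received library compounds at 1 or 5 µM in myelination medium from DIV5 to DIV13. Cells were fixed in 4 % paraformaldehyde and immunostained for MBP and Olig2 with DAPI, and four 10X fields per well in duplicate wells were analysed. Myelination was continuous straight MBP fiber length per Olig2+ nucleus, normalised to 0.1 % DMSO (0) and a 1 µM positive control (100).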

| SMILES | fiber score / MBP score ([1]; 1 µM) | fiber score / MBP score ([1]; 5 µM) | myelination ([2]; 1 µM) | myelination ([2]; 5 µM) |
| --- | --- | --- | --- | --- |
| CC(C)c1cccc(C(C)C)c1O [Propofol] | 0.782 | 0.895 | -3.16 (inactive) | -2.27 (inactive) |
| C[N+]1(CCC(C(N)=O)(c2ccccc2)c2ccccc2)CCCCC1 [Fenpiverinium] | 1.01 | 1.19 | 4.83 (inactive) | 191 |
| C[C@]12CC[C@H](O)CC1=CC[C@@H]1[C@@H]2CC[C@]2(C)C(=O)CC[C@@H]12 [Dehydroepiandrosterone] | 1.25 | 0.965 | 18.9 (inactive) | -6.07 (inactive) |
| Cc1nnc2n1-c1ccc(Cl)cc1C(c1ccccc1)=NC2 [Alprazolam] | 0.628 | 0.823 | -26.1 (inactive) | -17.4 (inactive) |
| O=C(O)C(Cl)Cl [Dichloroacetic Acid] | 0.765 | 0.882 | -10.2 (inactive) | -7.43 (inactive) |
| NC(=O)OCCCc1ccccc1 [Phenprobamate] | 0.695 | 0.885 | -14.2 (inactive) | -11.4 (inactive) |
| CN1CCN(C(=O)O[C@H]2c3nccnc3C(=O)N2c2ccc(Cl)cn2)CC1 [Eszopiclone] | 0.461 | 0.876 | -5.43 (inactive) | 15.5 (inactive) |
| C[C@]12CCC(=O)C[C@@H]1CC[C@@H]1[C@@H]2CC[C@@]2(C)[C@H]1CC[C@]2(C)O [Mestanolone] | 0.746 | 0.854 | -21.8 (inactive) | -14.6 (inactive) |
| O=C(O)CCCc1ccc(N(CCCl)CCCl)cc1 [Chlorambucil] | 0.893 | 0.615 | -6.49 (inactive) | -17 (inactive) |
| COc1ccc2c(c1)[C@]13CCCC[C@@H]1[C@H](C2)N(C)CC3 [Dextromethorphan] | 1.19 | 0.893 | 5.05 (inactive) | 1.54 (inactive) |
| C=C1C[C@@H]2[C@H](CC[C@]3(C)C(=O)CC[C@@H]23)[C@@]2(C)C=CC(=O)C=C12 [Exemestane] | 0.805 | 0.86 | -11.3 (inactive) | -11.8 (inactive) |
| CN(C)C(=O)Oc1ccc[n+](C)c1 [Pyridostigmine Bromide] | 0.691 | 0.895 | -14.3 (inactive) | -8.88 (inactive) |
| CC(=O)O[C@H]1C[C@@H]2CC[C@@H]3[C@H](CC[C@@]4(C)[C@H]3C[C@H]([N+]3(C)CCCCC3)[C@@H]4OC(C)=O)[C@@]2(C)C[C@@H]1[N+]1(C)CCCCC1 [Pancuronium] | 0.692 | 1.04 | -11 (inactive) | 2.32 (inactive) |
| CN1C(=O)CN=C(c2ccccc2)c2cc([N+](=O)[O-])ccc21 [Nimetazepam] | 0.743 | 0.878 | -11 (inactive) | -8.49 (inactive) |
| CCC(COC(=O)c1cc(OC)c(OC)c(OC)c1)(c1ccccc1)N(C)C (stereo not given) [Trimebutine] | 0.423 | 0.297 | -54.2 (inactive) | -64 (inactive) |
| FC(F)(F)c1cccc(N2CCNCC2)c1 [1-(3-trifluoromethylphenyl)piperazine hydrochloride (TFMPP)] | 0.633 | 0.613 | -32.2 (inactive) | -32.7 (inactive) |
| c1ccc2c3c([nH]c2c1)CNCC3 [Tryptoline] | 0.757 | 0.905 | -12 (inactive) | -4.44 (inactive) |
| C[C@]12CC[C@H]3[C@@H](CCC4=CC(=O)CC[C@@H]43)[C@@H]1CC[C@@H]2O [Nandrolone] | 0.984 | 0.883 | -3.41 (inactive) | -16.8 (inactive) |
| CN1CC[C@]2(c3cccc(O)c3)Cc3nc4ccccc4cc3C[C@H]2C1 | 0.572 | 0.822 | -18.1 (inactive) | 2.91 (inactive) |
| O=C1Nc2ccc(Cl)cc2C(c2ccccc2Cl)=NC1O (stereo not given) [Lorazepam] | 0.711 | 1.13 | -14.7 (inactive) | 15 (inactive) |
| O=P1(N(CCCl)CCCl)NCCCO1 (stereo not given) [Cyclophosphamide] | 0.725 | 0.547 | -41 (inactive) | -54.7 (inactive) |
| CS(=O)(=O)Nc1ccc(Cc2noc(-c3ccc4[nH]cc(CCN)c4c3)n2)cc1 | 0.563 | 0.612 | -19.6 (inactive) | -17.8 (inactive) |
| CCC(C(N)=O)N1CCCC1=O (stereo not given) [Etiracetam] | 0.904 | 0.739 | -28.6 (inactive) | -27.5 (inactive) |
| NC1=NC(=O)C(c2ccccc2)O1 (stereo not given) [Pemoline] | 0.628 | 0.845 | -21.3 (inactive) | -11.3 (inactive) |
| CCCCC/C=C\C/C=C\C/C=C\C/C=C\CCCC(=O)Nc1ccc(O)cc1 | 0.943 | 0.96 | -0.524 (inactive) | -30.5 (inactive) |
| NC(=O)C[S+]([O-])C(c1ccccc1)c1ccccc1 (stereo not given) [Modafinil] | 0.88 | 0.861 | -9.51 (inactive) | -26.7 (inactive) |
| CC(NC(C)(C)C)C(=O)c1cccc(Cl)c1 (stereo not given) [Bupropion] | 0.583 ± 0.43 | 0.467 ± 0.35 | -29.5 (inactive) | -31.8 (inactive) |
| CN1C(=O)CN=C(c2ccccc2)c2cc(Cl)ccc21 [Diazepam] | 0.832 | 0.879 | -8.32 (inactive) | -9.05 (inactive) |

| SMILES | fiber score / MBP score ([1]; 1 µM) | fiber score / MBP score ([1]; 5 µM) | myelination ([2]; 1 µM) | myelination ([2]; 5 µM) |
| --- | --- | --- | --- | --- |
| Oc1cc(Cl)ccc1Oc1ccc(Cl)cc1Cl [Triclosan] | 1.18 |  | 26.5 (inactive) |  |
| C[C@]12Cc3c[nH]nc3C[C@@H]1CC[C@@H]1[C@@H]2CC[C@@]2(C)[C@H]1CC[C@]2(C)O [Stanozolol] | 0.697 |  | -13.6 (inactive) |  |
| CCC1(c2ccc(N)cc2)CCC(=O)NC1=O (stereo not given) [Aminoglutethimide] | 0.845 | 0.779 | -5.42 (inactive) | -5.16 (inactive) |
| CCOC(=O)C1(c2ccccc2)CCN(CCC(C#N)(c2ccccc2)c2ccccc2)CC1 [Diphenoxylate] | 0.738 | 0.867 | -12.3 (inactive) | 11.5 (inactive) |
| CNC1CC(c2ccc(Cl)c(Cl)c2)c2ccccc21 (stereo not given) [Indatraline] | 0.417 |  | -58 (inactive) |  |
| O[C@@H]1CCCC[C@H]1N1CCC(c2ccccc2)CC1 (racemic) [Vesamicol] | 0.528 | 0.361 | -34.6 (inactive) | -46 (inactive) |
| CN1C(=O)COc2c(C(=O)NC3CN4CCC3CC4)cc(Cl)cc21 (stereo not given) [Azasetron] | 0.754 | 0.901 | -6.5 (inactive) | 2.28 (inactive) |
| Oc1ccc2c3c1O[C@H]1c4[nH]c5ccccc5c4C[C@@]4(O)[C@@H](C2)N(CC2CC2)CC[C@]314 [Naltrindole] | 0.716 | 0.673 | -32.5 (inactive) | -19 (inactive) |
| c1ccc2c(c1)Nc1ccccc1S2 [Phenothiazine] | 0.706 | 0.89 | -16.1 (inactive) | -5.33 (inactive) |
| O=c1c2ccccc2[se]n1-c1ccccc1 [Ebselen] | 2.01 |  | 8.33 (inactive) |  |
| Cc1ccc(-c2nc3ccc(C)cn3c2CC(=O)N(C)C)cc1 [Zolpidem] | 0.967 | 0.776 | -6.37 (inactive) | -13.3 (inactive) |
| C#CCN(C)[C@H](C)Cc1ccccc1 [Selegiline] | 0.779 ± 0.13 | 1.02 ± 0.14 | -16 (inactive) | -0.224 (inactive) |
| CC(C)N(CCC(C(N)=O)(c1ccccc1)c1ccccn1)C(C)C (stereo not given) [Disopyramide] | 0.453 | 0.371 | -13.9 (inactive) | -13.6 (inactive) |
| CC(O)(CS(=O)(=O)c1ccc(F)cc1)C(=O)Nc1ccc(C#N)c(C(F)(F)F)c1 (stereo not given) [Bicalutamide] | 0.676 | 0.996 | -28 (inactive) | -2.06 (inactive) |
| C[C@]12CC[C@H]3[C@@H](CCC4=CC(=O)CC[C@@]43C)[C@@H]1CC[C@@H]2O [Testosterone] | 0.988 ± 0.093 | 0.928 ± 0.1 | -4.77 (inactive) | -15.4 (inactive) |
| CNCC(O)c1ccc(O)cc1 (stereo not given) [Synephrine] | 0.822 | 0.702 | -6.47 (inactive) | -10.5 (inactive) |
| COC(=O)N1CCN(C(=O)Cc2ccc(Cl)c(Cl)c2)C(CN2CCCC2)C1 (stereo not given) | 0.594 | 0.389 | -13 (inactive) | -22.4 (inactive) |
| C[C@]12CC[C@H](O)CC1=CC[C@@H]1[C@@H]2CC[C@@]2(C)[C@H]1CC[C@]2(C)O [Methandriol] | 0.712 | 0.961 | -15.9 (inactive) | -4.34 (inactive) |
| CC[C@@H]1C=CC=CC[C@H](C)[C@@H](O)[C@@H](C)C(=O)[C@H](C)[C@@H](O)[C@H](C)C(=O)[C@H](C)[C@@H](O)[C@H](C)C=CC(=O)O[C@H]2[C@@H](C)[C@@H](CC1)O[C@@]1(CC[C@@H](C)[C@@H](C[C@H](C)O)O1)[C@@H]2C [Oligomycin C] | 0.799 | 1.11 | -6.58 (inactive) | 47.7 (inactive) |
| COc1cc2c(cc1OC)[C@@]13CCN4CC5=CCO[C@H]6CC(=O)N2[C@H]1[C@H]6[C@H]5C[C@H]43 [Brucine] | 0.957 | 0.692 | -6.05 (inactive) | -15.7 (inactive) |
| C=CCN1CC[C@]23c4c5ccc(O)c4O[C@H]2C(=O)CC[C@@]3(O)[C@H]1C5 [Naloxone] | 0.965 | 1.09 | -7.1 (inactive) | 3.29 (inactive) |
| COc1ccc2[nH]cc(C3=CCNCC3)c2c1 | 0.706 | 0.448 | -14.7 (inactive) | -24.2 (inactive) |
| CCN(C(C)=O)c1cccc(-c2ccnc3c(C#N)cnn23)c1 [Zaleplon] | 0.794 | 1.2 | -13.6 (inactive) | 16 (inactive) |
| CN1CC[C@]23c4c5ccc(O)c4O[C@H]2c2[nH]c4ccccc4c2C[C@@]3(O)[C@H]1C5 [Oxymorphindole] | 0.883 |  | 97 |  |
| CC[C@]1(O)CC[C@H]2[C@@H]3CCC4=CCCC[C@@H]4[C@H]3CC[C@@]21C [Ethylestrenol] | 0.661 | 1.72 | -13.8 (inactive) | 204 (active) |
| C[C@]12C/C(=C/O)C(=O)C[C@@H]1CC[C@@H]1[C@@H]2CC[C@@]2(C)[C@H]1CC[C@]2(C)O [Oxymetholone] | 0.813 | 0.965 | -11.9 (inactive) | -8.04 (inactive) |
| Oc1ccc2c3c1O[C@H]1[C@@H](O)CC[C@@]4(O)[C@@H](C2)N(CC2CCC2)CC[C@]314 [Nalbufina] | 0.796 | 0.955 | -19 (inactive) | -7.9 (inactive) |
